This passage reports cytotoxicity call results from the antibiotic and cytotoxicity screens of Wong et al. (2023).

Each structure is given as a SMILES string. Screen size: about 39,000 compounds; about 3,300 (8.5%) were called active. This is one part of a sample in which actives are shown more often than they occur.

For the assay, the system named is HepG2. Briefly: cytotoxicity call (relative viability < 0.9). The note with it: 10 µM.
For the molecule `NC(=S)c1ccc(-n2cncn2)nc1`, the cytotoxicity call is “inactive”.

With `C=CC[C@@H](CC(=O)N(CCO)Cc1ccccc1)C(=O)N[C@@H](COC(=O)[C@@H](CC=C)Cc1ccc(F)cc1)Cc1c[nH]c2ccccc12`, the cytotoxicity call is “inactive”. As for `CO[C@@H]1CN(C)C(=O)c2cc(NS(C)(=O)=O)ccc2OC[C@H](C)N(C(=O)CN(C)C)C[C@@H]1C`, the entry is “inactive”; as for `C[C@@H]1CCCCO[C@@H](CN(C)Cc2ccc(Cl)c(Cl)c2)[C@@H](C)CN([C@H](C)CO)C(=O)c2cc(NS(=O)(=O)c3ccc(F)cc3)ccc2O1`, “active”. In the case of `CN(C)CCCNC(=O)C[C@@H]1CC[C@@H]2[C@H](COc3ccc(NC(=O)NC4CCCC4)cc3C(=O)N2C)O1`, the cytotoxicity call is “inactive”. `CC(C)NC(=O)N(C)C[C@H]1Oc2ccc(NS(=O)(=O)c3cccs3)cc2C(=O)N([C@H](C)CO)C[C@H]1C`: the cytotoxicity call was “inactive”. As for `Cc1noc(C)c1S(=O)(=O)Nc1ccc2c(c1)C(=O)N([C@@H](C)CO)C[C@H](C)[C@@H](CN(C)C(=O)NC(C)C)O2`, the entry is “inactive”; as for `COc1c(O[C@@H]2O[C@H](CO)[C@@H](O)[C@H](O)[C@H]2O)cc2oc(-c3ccc(O)c(O)c3)c(O)c(=O)c2c1O`, “inactive”. The entry for `Cc1ccc(-c2ccc3c(c2)O[C@@H](CN(C)C(=O)Nc2ccc(C(F)(F)F)cc2)[C@@H](C)CN([C@H](C)CO)S3(=O)=O)cc1` is “active”. As for `C[C@@H]1CCCCO[C@H](CN(C)C(=O)C2CCCCC2)[C@@H](C)CN([C@@H](C)CO)C(=O)c2cc(NC(=O)CCC(F)(F)F)ccc2O1`, the entry is “inactive”. Turning to `Cc1ccc(S(=O)(=O)Nc2ccc3c(c2)C(=O)N([C@@H](C)CO)C[C@@H](C)[C@H](CN(C)Cc2ccc(C(F)(F)F)cc2)OCCCC[C@H](C)O3)cc1`, the cytotoxicity call was “active”.

In the case of `CC(C)NC(=O)Nc1ccc2c(c1)CC(=O)N([C@@H](C)CO)C[C@H](C)[C@H](CN(C)S(=O)(=O)c1cccs1)O2`, the cytotoxicity call is “inactive”. As for `C[C@@H]1CCCCO[C@H](CN(C)C(=O)Nc2ccc3c(c2)OCO3)[C@H](C)CN([C@@H](C)CO)C(=O)c2cc(NS(=O)(=O)c3cccs3)ccc2O1`, the entry is “inactive”.

In the case of `C[C@H]1CN([C@@H](C)CO)C(=O)c2cccc(NC(=O)c3ccncc3)c2O[C@@H]1CN(C)Cc1ccc(C(=O)O)cc1`, the cytotoxicity call is “inactive”.
